These entries were drawn from the full list.
aSyn 5UTR act: Activators via SNCA 5'UTR binding, MLPCN | actives 7.1% (n = 300,000) | alpha-synuclein 5'UTR reporter, activators screen | activity score, % (tested at 7.5 µM), hits read low; in the data active means activity score below about -60%
* hit, by the source's call.

SMILES	aSyn 5UTR act
COc1ccccc1-c1cnn2c(NCCc3ccccc3)cc(C)nc12	-111.8*
CCCN(CCC)S(=O)(=O)c1ccc(C(=O)Nc2nnc(-c3cccc(OC)c3)o2)cc1	69.9
COc1ccc2oc(C(=O)Nc3ccc(C)cn3)c(C)c2c1	-124.2*
CCc1ccc(CCC(=O)Nc2ccccc2C(=O)O)o1	-85.4*
CCCC1=[N+](CC(=O)c2ccccc2)CCn2c(C)ccc21	-74.3*
COc1ccc(-c2nnc(-c3ccc(N(C)C)cc3)o2)cc1	-147.7*
O=C(NN=C1C2CC3CC(C2)CC1C3)c1cccs1	-86.8*
CC(=O)c1sc(N/N=C/c2cccc(O)c2)nc1C	-337.9*
CCC(=O)Nc1cc(NC(=O)CSc2ncc(-c3ccc(F)cc3)n2Cc2ccco2)ccc1C	-225.7*
COc1ccc(CN=C2NN=C(c3ccccc3)CS2)cc1	-113.9*
O=c1[nH]c(=O)c2nc3c4ccccc4c4ccccc4c3nc2[nH]1	-69.8*
COc1ccc(-c2ccc(-c3nnn(CC(C)=O)n3)cc2)cc1	-188.6*
Cc1cc(N2CCCC2)ccc1/C=C1\NC(=S)N(C)C1=O	-261.4*
Cc1ccc(S(=O)(=O)N2CCCC2CNC(=O)C(=O)Nc2ccc(F)cc2)cc1 (stereo not drawn)	-73.7*
Cc1ccc(NC(=O)Nc2nnc(-c3ccccc3)o2)cc1	-74.6*
O=C(NC1CC1)c1cccc(Nc2ccc(-c3ccc4c(c3)OCCO4)nn2)c1	-144.9*
COc1cc(C2C=C(Nc3ccccc3)C(=O)N2c2ccccc2)ccc1O (stereo not drawn)	-72.1*
COc1ccc(-c2cnnc(N/N=C/c3ccc(O)cc3)n2)cc1	-76.8*
Clc1ccccc1N/N=C/c1ccc2c(c1)OCO2	-176.2*
CCOC(=O)c1ccc(NC(=O)Nc2ccc(F)cc2)cc1	-106.1*
Cc1cc(C)c2sc(NNC(=O)c3ccc(S(=O)(=O)N4CCc5ccccc5C4)cc3)nc2c1	77.4
COc1ccc(C(=O)Nc2nc(-c3cccs3)c(NC(C)=O)s2)cc1	-83.4*
O=[N+]([O-])c1ccccc1-c1ccc(C(=S)N2CCCC2)o1	-132.0*
COc1ccc(C(=O)CNc2ccccc2CO)cc1	-69.8*
Cc1ccc(C(=O)Cn2nnc3ccccc32)cc1	-161.4*
SMILES	aSyn 5UTR act
Cc1ccc(/C=N/NC(=O)NC2CCCCC2)o1	-65.5*
NC(=O)COC(=O)c1ccccc1Nc1ccc(SC(F)F)cc1	-81.6*
Cc1ccc2nc(N(CCN(C)C)C(=O)c3cc(Cl)sc3Cl)sc2c1	-133.5*
Cc1ccc(-c2nc(N=Nc3ccc(O)cc3)n[nH]2)cc1	-182.1*
CCS(=O)(=O)c1ccc2oc(Nc3ccccc3Cl)nc2c1	-153.6*
CN1CCN(C(=O)CCCN2C(=O)/C(=C/c3cccc(Br)c3)SC2=S)CC1	-218.5*
COC(=O)C1CCN(C(=O)c2ccc3nc(-c4cccc(OC)c4)oc3c2)CC1	-135.7*
Cc1csc(NC(=O)CSc2ccccc2F)n1	-87.5*
COc1ccc(-c2csc(NC(=O)c3ccco3)n2)cc1	-240.7*
CCCCOc1ccc(-c2cnc3ccccc3n2)cc1	101.3
O=C(Nc1nnc(-c2ccccc2)s1)c1ccc(F)cc1	-89.4*
CCOC(=O)CSc1nc(-c2ccncc2)ccc1C#N	-138.4*
C/C(=N\Nc1nc2ccccc2[nH]1)c1ccc2c(c1)OCO2	-124.0*
COc1ccc(C(=O)/C=C/Nc2cccc(C)n2)cc1OC	-194.9*
Cc1ccc(SCC(=O)N2CCc3ccccc32)cc1	-171.4*
CCOc1ccc(-c2csc(NC(=O)c3ccco3)n2)cc1	-125.5*
Cc1nc(NC(=O)C(C)Oc2cccc(Cl)c2)sc1C(=O)N(C)C (stereo not drawn)	-65.0*
CCN(CC)CCOc1c(Br)ccc2c1sc1nc3n(c(=O)c12)CCC3	-110.8*
CC1Oc2ccccc2C=C1/C=C1/SC(N2CCOCC2)=NC1=O (stereo not drawn)	-107.7*
Fc1cccc(NC(=S)NCc2ccccn2)c1	-93.5*
Nc1ccc(-c2nc3ccc(-c4nc5ccccc5o4)cc3[nH]2)cc1	-215.2*
COc1ccc(-c2nc(SCc3ccccc3)n(C(=O)c3ccco3)n2)cc1	-80.5*
Nc1ncnc(N)c1N=Nc1ccccc1	111.8
O=C(Nc1ccccn1)c1ccc(C(=O)Nc2ccccn2)cc1	-104.3*
O=C(COC(=O)c1cccnc1Cl)Nc1nc(-c2ccccc2)cs1	-63.0*
SMILES	aSyn 5UTR act
CCOc1cccc(OCCCOc2ccccc2)c1	-76.3*
CCOc1ccc(-c2cc(CCCC(=O)NCCc3ccccc3)no2)cc1	62.2
C/C(=C\c1ccccc1)C(=O)Nc1nccs1	-120.5*
O=C1/C(=C/c2cccc3ccccc23)CCCc2ccccc21	-106.0*
Clc1ccc(-n2nnc(-c3cccnc3)n2)cc1Cl	-156.9*
Fc1ccc(CSc2nnc3ccccn23)c(Cl)c1	-91.6*
COc1cccc(C2=NO[C@@H]3C(=O)N(c4ccc5c(c4)OCCO5)C(=O)[C@H]23)c1OC	-80.8*
CCOC(=O)c1csc(-c2ccc([N+](=O)[O-])cc2)n1	-66.9*
Cc1[nH]c2ccccc2c1-c1nc2ccccc2[nH]1	-78.5*
N=C1C(c2nc3ccccc3[nH]2)=C(O)CN1c1ccccc1	-292.9*
O=[N+]([O-])c1cccn2cc(-c3ccc(Br)cc3)nc12	-315.3*
O=C(NN=C1CCCCCC1)c1cccs1	-75.0*
Cc1cc(NCCCn2ccnc2)n2nc(C)c(-c3ccccc3)c2n1	-139.5*
O=C1c2cccc3c(N4CCCCC4)ccc(c23)C(=O)N1c1ccc(O)cc1	-72.4*
O=C(c1cc2ccccc2o1)c1nc2c(n1O)CCCCC2	-72.6*
O=C(CSc1nnc(-c2cccnc2)o1)Nc1ccccn1	-146.6*
C/C(=N\NC(=O)c1nn(C)c(C)c1Br)c1ccc(NC(=O)c2ccc(C)s2)cc1	-149.3*
COc1ccc(-c2ccc(C3C(C#N)=C(N)Oc4n[nH]c(C)c43)o2)cc1 (stereo not drawn)	-65.2*
COc1cccc(-c2ccc(-c3noc(-c4cccs4)n3)c(OC)n2)c1	-84.9*
CCOC(=O)C(C)N1C(=O)S/C(=C/c2cc(C)n(-c3ccccn3)c2C)C1=O (stereo not drawn)	-143.0*
N/C(=N\OC(=O)c1ccc2c(c1)OCO2)c1cccnc1	-138.9*
O=C(CCc1nnc(CCCc2ccccc2)o1)NCCCC1CCCC1	-115.9*
Cc1ccc(S(=O)(=O)c2cc3c(=O)n4ccccc4nc3n(CCc3ccccc3)c2=N)cc1	-230.5*
Nc1nc(F)nc2c1ncn2[C@@H]1O[C@H](CO)[C@@H](O)[C@H]1O	121.7
Oc1nc(Nc2ccccc2)sc1/C=C1\C=Nc2ccccc21	-111.9*
SMILES	aSyn 5UTR act
C/C(=N/NC(=O)c1cccs1)c1ccco1	-99.8*
O=c1oc2c(CN3CCOCC3)c(O)ccc2c2ccccc12	-71.7*
Cc1ccsc1/C=N/NC(=O)c1cccs1	-109.0*
COc1cccc(/C=N/NC(=O)c2c(C)nc3ccc(Br)cn23)c1O	71.0
Cc1ccnc(N=Cc2nc(-c3ccccc3Br)oc2O)c1	-102.3*
COc1cccc(NC(=O)C(=O)NCCc2ccc(F)cc2)c1	-109.2*
COc1ccc(C2=Nn3c(nnc3-c3ccncc3)SC2)cc1OC	71.8
O=C(O)/C=C\C(=O)Nc1ccccc1C#Cc1ccccc1	-86.8*
CCc1nnc(NC(=O)CSc2ccc(-c3nc4ccccc4[nH]3)cn2)s1	-186.8*
COc1ccc(C2=NC(c3ccccc3)CO2)cc1 (stereo not drawn)	-118.0*
COc1ccc(C2C(C(=O)c3cccs3)=C(O)C(=O)N2c2nncs2)cc1 (stereo not drawn)	-108.0*
O=C(OCc1ccccc1)c1cccc(-c2nnc(-c3ccccc3)o2)c1	-68.7*
COc1c(OC(C)=O)ccc(/C=C/c2ccc3ccccc3n2)c1[N+](=O)[O-]	-208.7*
CC1(C)CC(=O)c2c(nc(SCC(=O)Nc3nsc(-c4ccccc4)n3)c(C#N)c2-c2ccccc2)C1	74.1
O=C(Nc1ccc(Cc2ccncc2)cc1)C1CCC(N2C(=O)C3C4C=CC(C5CC45)C3C2=O)CC1 (stereo not drawn)	-62.4*
CC(=O)c1cccc(Nc2nc(-c3cccnc3)cs2)c1	-229.8*
